Each structure is given as a SMILES string. The whole screen tested about 5,500 compounds, of which about 2,000 (36%) were called active. Not shown: some 18% with an inconclusive outcome. The list shows a part of the results. A number with no mark means an inactive call. No stated cut-off is given here; in the data, active means normalized growth mostly below about 0.91 (no sharp cut-off); inconclusive means no clear call, values can overlap the other calls; inactive means mostly above about 0.92.

A short description of the assay: chemical genetic growth profiling, strain panel (AID 1159580).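 Further: tested at 20 µM; growth read once vehicle control cultures reached saturation at 30 °C; 1 = growth at the plate median or of vehicle wells; lower values mean less growth of the strain.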 The note with it: S. cerevisiae deletion strains, growth OD.

For the molecule `C[C@]12CC[C@@H](O)CC1CC[C@@H]1[C@@H]2CC[C@]2(C)C(=O)CC[C@@H]12` (stereo partly specified), the normalized growth is 0.895 (active) (locus YAL013W, strain DEP1, active compounds read low); 0.989 (locus YAL040C, strain CLN3, active compounds read low); 1 (locus YCL061C, strain MRC1 (second series), active compounds read low); 0.938 (locus YDR363W, strain ESC2, active compounds read low); 1.02 (locus YER002W, strain NOP16, active compounds read low); 0.973 (locus YGR078C, strain PAC10, active compounds read low). In addition, the normalized growth was 1.01 (locus YNL175C, strain NOP13, active compounds read low); 0.993 (locus YNL197C, strain WHI3, active compounds read low); 0.997 (locus YNL224C, strain SQS1, active compounds read low); 0.885 (locus YOR083W, strain WHI5 (second series), active compounds read low); 1.04 (locus YPL241C, strain CIN2, active compounds read low).

The values above are taken from PubChem BioAssay AID1159580 (chemical genetic matrix, 2015).
